Our source for the AC50 and activity, negative = inhibition values is PubChem BioAssay AID1851 (National Center for Advancing Translational Sciences (NCATS), 2009).

The campaign covered roughly 16,000 compounds. About 4,000 (25%) were called active. Not shown: some 26% with an inconclusive outcome. Only a sample is shown. Unmarked numbers belong to inactive results. Calls come from the whole dose curve; as a rule, active = well fitted curve in the direction sought with a large enough effect; inconclusive = small, poorly fitted or top-dose-only effect, or effect the other way; inactive = no such curve, though single readings can be large or run the other way.

One may read the AC50 as the midpoint of the concentration-response curve, whichever way the signal moves.
% is set by controls: 0 for no effect and ±100 for the full control effect.

The target of this test is Cytochrome P450 2C9 (Homo sapiens) (UniProt P11712). The test can be described thus: Cytochrome panel assay with activity outcomes. As to conditions: recombinant CYP, pro-luciferin dealkylation, luminescence, p450-cyp2c9; series mostly up to 57.1 µM.
Sequence of Cytochrome P450 2C9 (Homo sapiens) (P11712 whole entry, looked up): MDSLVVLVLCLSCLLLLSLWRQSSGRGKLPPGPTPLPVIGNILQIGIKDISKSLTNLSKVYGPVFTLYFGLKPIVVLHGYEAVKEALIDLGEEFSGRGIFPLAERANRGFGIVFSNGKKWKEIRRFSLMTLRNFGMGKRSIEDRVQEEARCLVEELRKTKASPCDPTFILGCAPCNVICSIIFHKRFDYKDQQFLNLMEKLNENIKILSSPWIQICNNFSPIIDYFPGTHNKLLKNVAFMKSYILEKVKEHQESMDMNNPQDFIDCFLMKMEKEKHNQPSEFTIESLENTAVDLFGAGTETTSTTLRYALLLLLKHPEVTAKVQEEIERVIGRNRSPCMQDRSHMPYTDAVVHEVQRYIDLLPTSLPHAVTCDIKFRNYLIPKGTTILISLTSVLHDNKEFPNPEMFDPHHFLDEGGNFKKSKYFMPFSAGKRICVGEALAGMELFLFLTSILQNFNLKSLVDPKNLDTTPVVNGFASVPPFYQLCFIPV
With `CC(C)NC(=O)N1CCCC2(CCN(C(=O)c3csnn3)CC2)C1`, the AC50 entry is “inactive”.

In the case of `COc1ccccc1CNCC(O)(c1ccc(Cl)cc1)c1ccc(Cl)cc1`, the half-maximal activity concentration (AC50) is 15.8 µM (active).

Regarding `COc1ncc2nc(C)c(=O)n(C3CC3)c2n1`, the AC50 result was “inactive”.

For the compound `CN(Cc1ccccc1)S(=O)(=O)c1ccc(OCC(=O)N2CCOCC2)cc1`, the half-maximal activity concentration (AC50) was 14.1 µM (active).

Consider `N#C/C(=C(/O)CN1CCCCC1)c1nc(-c2ccc(Cl)cc2)cs1`, for which the AC50 entry is “inactive”.

Consider `COC(=O)c1cccc(NC(=O)Nc2ccc(Cl)c(Cl)c2)c1`, for which the AC50 is 2.51 µM (active).

For `O=C(O)/C=C\C(=O)Nc1ccc2c(c1)-c1ccccc1C2`, the activity, negative = inhibition is -10.9% [at 11.4 µM].

On to `CC1(C)Cc2c(sc3nc(SCC(=O)NCc4ccccc4)n(-c4ccccc4)c(=O)c23)CS1`, for which the concentration at half-maximal activity (AC50) is 6.31 µM (active).

For the compound `CN1CCN(c2nc(-c3ccccc3)cc(C(F)(F)F)n2)CC1`, the AC50 result was “inactive”.

For `C(=N/Nc1nnc2c(n1)[nH]c1ccccc12)/c1cccnc1`, the activity, negative = inhibition is -16.8% [at 11.4 µM].

With `Cc1noc(C)c1-c1cncnc1N(C)Cc1ccco1`, the activity, negative = inhibition is 17.6% [at 2.29 µM].

Turning to `Nc1nc(NCc2ccccc2)nc(Nc2cccc(F)c2)c1[N+](=O)[O-]`, the AC50 result was “inactive”.

As for `CCC(=O)O[C@@]1(C(=O)SCF)[C@@H](C)C[C@H]2[C@@H]3C[C@@H](F)C4=CC(=O)C=C[C@@]4(C)[C@]3(F)[C@@H](O)C[C@]21C`, the AC50 result is “inactive”.

For `CC[C@H]1C(=O)OC[C@H]1Cc1cncn1C`, the activity, negative = inhibition was -28.6% [at 25.6 µM].

Turning to `COc1cccc(NS(=O)(=O)c2ccc3[nH]cc(C(=O)NCCN4CCOCC4)c(=O)c3c2)c1`, the AC50 is 7.94 µM (active).

With `Cc1noc(C)c1-c1ccc2ncnc(N(C)C)c2c1`, the activity, negative = inhibition was 10.9% [at 2.29 µM].

In the case of `COCCNc1cc(-c2ccccc2C(F)(F)F)ncn1`, the activity, negative = inhibition is 6.38% [at 2.29 µM].

For the compound `COC(=O)c1cc(C#N)c(Oc2ccc(OC)cc2)nc1C`, the AC50 is 14.1 µM (active).

Turning to `CN(C)CCN(c1ccccn1)c1ccccn1`, the activity, negative = inhibition was 0.501% [at 11.4 µM].

Take `Cc1ccc(C(=O)N/N=C\c2ccc[nH]2)cc1[N+](=O)[O-]`: the AC50 result was “inactive”.

Take `COc1ccc(-c2cc(CNC(C)=O)on2)cc1`: the AC50 result was “inactive”.

Take `Cc1ccc(OCC(O)Cn2c3ccccc3c3ccccc32)cc1` (centres undefined): the AC50 was 4.47 µM (active).

Consider `O=C(O)c1ccccc1OP(=O)(O)O`, for which the AC50 result is “inactive”.

Turning to `COc1ccc2c(c1)-c1ccccc1S(=O)(=O)N2C`, the AC50 was 14.1 µM (active).

With `Cc1cc2ccc(OC(=O)c3ccc(N=C(N)N)cc3)cc2oc1=O`, the activity, negative = inhibition is 3.7% [at 11.4 µM].

Turning to `CC(C)=CCC/C(C)=C/CO/N=C1/C[C@@H](O)[C@@H](O)[C@@H]2[C@H]3C(=O)N(c4ccc(F)cc4F)C(=O)[C@@H]3CC[C@H]12`, the activity, negative = inhibition was 18.9% [at 11.4 µM].

In the case of `CC(C)CC(=O)N1CCN(Cc2cccc(F)c2)CC1`, the AC50 is 0.0251 µM (active).

As for `CO[C@@H]1COC(=O)[C@H](COCc2ccccc2)NC(=O)C/C=C\[C@@H](C)[C@H](OC)COC(=O)[C@@H](C)NC(=O)C/C=C\[C@H]1C`, the activity, negative = inhibition was -22.8% [at 11.4 µM].

Take `COC(=O)c1ccccc1NS(=O)(=O)c1ccc2c3c(cccc13)C(=O)N2`: the AC50 is 0.178 µM (active).
